About 1,300 (0.34%) of roughly 380,000 compounds were called active.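 The calls were made as follows: active = drop in luminescence signal, shown as inhibition above about 50% in the replicate tests (limit read from the data, passing the limit was not always enough); inconclusive = probably only some replicates passing the limit; inactive = the rest.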 Many of the other results were omitted from the sample, so actives are more common in it than they were.
These compounds were tested on Drosophila bursicon receptor LGR2 (rickets) (assay: inhibitors of bursicon-induced LGR2 CRE-luciferase signal, primary screen, cell-based, HEK293, CRE-luciferase reporter, bursicon stimulation (AID 720647;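 also: agonist challenge used bursicon conditioned medium at about half maximal strength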)). Conditions: bursicon-stimulated, 4 h, at 9.99 µM, hits give high values.

inhibition, inactive:
COc1ccc(-c2ccc(C3[C@@H]4CN(S(=O)(=O)c5cn(C)cn5)C[C@H]3N4)cc2)cc1 (some centres not stated) -3.69%, C[C@@H]1CN([C@@H](C)CO)C(=O)c2cc(C3=CCCC3)cnc2O[C@H]1CN(C)C(=O)c1ccccn1 -11.6%, O=C(Nc1cccc(F)c1)N1CC(=O)N2[C@H](CO)[C@H](c3ccc(C#CC4CC4)cc3)[C@@H]2C1 8.66%, O=C(CNCc1ccc(Cl)cc1)Nc1cccc(C(=O)O)c1 22.7%, O=C(NCCc1ccc(C(F)(F)F)cc1)c1ccc2c(c1)OCO2 -2.8%, O=C(C[C@H]1C=C[C@@H](NC(=O)Nc2cc(F)ccc2F)[C@H](CO)O1)NCCCN1CCOCC1 -7.04%, CCn1cc(/C=C(\NC(=O)c2ccc(C)cc2)C(=O)NCCN2CCOCC2)c2ccccc21 -9.89%, O=C(Cc1cccnc1)N1CC(=O)N2[C@H](CO)[C@H](c3ccc(C#CC4CCCC4)cc3)[C@@H]2C1 -25.4%, N#CCCN(C(=O)COC(=O)c1ccc2c(c1)OCCO2)c1ccccc1 4.75%, COc1cc(Cl)c(C)cc1NC(=O)COC(=O)c1cc(SC)ccc1Cl 7.1%, CCCNC(=O)C[C@@H]1CC[C@H]2[C@H](COc3ccc(NC(=O)c4ccc(Cl)cc4)cc3C(=O)N2C)O1 -13.7%, Cc1c(C(=O)NCCN(C)C)oc2ccc(S(=O)(=O)N3CCCC3)cc12 -6.68%, N#C[C@@H]1[C@@H](c2ccc(C3=CCCCC3)cc2)[C@@H](CO)N1C(=O)c1cccc(F)c1 7.91%, O=C(NCc1ccco1)/C(=C\c1cccc([N+](=O)[O-])c1)NC(=O)c1ccco1 21.6%, CO[C@@H]1CN(C)C(=O)c2ccc(NC(C)=O)cc2OC[C@@H](C)N(CC2CC2)C[C@H]1C -1.72%, C[C@@H]1CCCCO[C@H](CN(C)C(=O)NC2CCCCC2)[C@@H](C)CN([C@H](C)CO)C(=O)c2cc(NS(=O)(=O)c3ccc(F)cc3)ccc2O1 -5.15%, CCOc1ccc(NC(=O)N2CCN(CC)CC2)cc1 -10.6%, CSc1ncnc2c1ncn2CCCNCc1ccco1 -1.41%, COc1ccccc1Cc1c(-c2ccc(F)cc2)nc2ccc(C)cn12 -38.1%, C[C@@H]1CN([C@@H](C)CO)S(=O)(=O)c2ccc(C#CCN(C)C)cc2O[C@H]1CN(C)C(=O)C1CC1 6.68%, CCC(=O)N1CCC2(CC1)CN(S(C)(=O)=O)[C@@H](CO)c1c2c2ccc(OC)cc2n1C -17.4%, C[C@H](CO)N1C[C@H](C)[C@@H](CN(C)S(=O)(=O)c2ccc(F)cc2)OCCCC[C@H](C)Oc2ccc(NC(=O)CCCN(C)C)cc2C1=O -10.7%, COC(=O)C[C@H]1CC[C@H](NC(=O)Nc2ccc(C(F)(F)F)cc2)[C@H](CO)O1 -0.777%, CNC[C@@H]1Oc2ccc(NC(=O)Nc3ccc4c(c3)OCO4)cc2C(=O)N([C@H](C)CO)C[C@@H]1C -5.83%, Cc1csc(OCC(=O)Nc2ccc(C)c(C)c2)n1 0.863%, COc1ccc(CC(=O)NCc2nnc(SCC(=O)Nc3ncc(C)s3)n2C)cc1 8.94%, C/C(=N/OC(=O)c1cccc(C(F)(F)F)c1)c1cnccn1 16.7%, CCN(CC)C(=O)Cn1cc(S(=O)(=O)CC(=O)NCc2ccc3c(c2)OCO3)c2ccccc21 -11.7%, C[C@@H]1CN([C@H](C)CO)C(=O)CCCn2cc(nn2)CO[C@@H]1CN(C)Cc1ccc2cccnc2c1 -3.97%, COc1cccc(C(NC(C)=O)c2nc(-c3ccccc3OC)cs2)c1 (configuration not stated) -5.66%, CS(=O)(=O)N1[C@H](C#N)[C@H](c2ccc(C#CC3CCCC3)cc2)[C@H]1CO -37.6%, COCCCN(C(=O)Cn1ncc2c(=O)oc3ccc(C)cc3c21)C(C)c1ccncc1 (configuration not stated) 0.725%, CCS(=O)(=O)N1CC2(C1)CN(S(=O)(=O)c1ccccc1)[C@H](CO)c1c2c2ccc(OC)cc2n1C -11.1%, C[C@H](CO)N1C[C@H](C)[C@H](CN(C)Cc2ccccc2)OCCCC[C@H](C)Oc2ccc(NC(=O)Cc3ccccc3)cc2C1=O 24%, C[C@@H]1CN([C@@H](C)CO)S(=O)(=O)c2ccc(Br)cc2O[C@@H]1CN(C)C(=O)C1CCCCC1 -1.83%, O=C(C[C@H]1C=C[C@H](NC(=O)CC2CC2)[C@@H](CO)O1)NCc1ccccc1 -1.04%, COC(=O)Nc1ncc(CN2C(=O)c3ccccc3C2=O)s1 -22.5%, O=C1c2ccccc2C(Nc2ccc3c(c2)OCCO3)N1Cc1ccco1 (configuration not stated) 0.038%, COc1ccccc1C#Cc1ccc([C@H]2[C@@H](C#N)N(C(=O)C3CCCCC3)[C@@H]2CO)cc1 18.3%, COc1ccc(S(=O)(=O)N[C@H]2C=C[C@@H](CC(=O)O)O[C@@H]2CO)cc1 14.6%

inhibition, active:
N#C[C@@H]1[C@H](c2ccc(C#CC3CCCCC3)cc2)[C@@H](CO)N1S(=O)(=O)c1ccccc1 61.9%, CCOC(=O)C1=C(c2ccc(OC)cc2)C(=O)c2ccccc2C1=O 99.6%, COc1ccc(-c2nc(-c3ccccc3)no2)c(OC)c1 91.2%, CCOC(=O)C(=Cc1ccccc1)C(=O)c1ccccc1 90.8%, COc1cccc2c1C(=O)c1c(O)c3c(c(O)c1C2=O)CC(O)(C(C)=NNC(=O)c1ccc(Cl)c(Cl)c1)CC3OC1CC(N)C(O)C(C)O1 (configuration not stated) 96.4%, Clc1ccc(-c2cc(-c3ccccn3)on2)c(Cl)c1 80%, CCOc1ccc(N/C=C/C(=O)c2ccccc2)cc1 70.1%, COc1cccc(/C=C/c2ccc3ccccc3n2)c1OC(C)=O 84.6%, Cc1ccc2nc(-c3ccc(Br)cc3)cn2c1 96.2%, CN(C)C(=O)c1cccc(-c2cnc3sc(NCc4ccc5c(c4)OCO5)nn23)c1 51.6%, Cc1cccc(-n2ncc(Cl)c(Cl)c2=O)c1 103%, COc1cccc(/C=N/Nc2cc(C)nc(-c3ccccc3O)n2)c1O 90.5%

Source: PubChem BioAssay AID720647 (Broad Institute, 2013)
